Experimental data as given in PubChem BioAssay.
The source made the active and inactive calls.

Columns and labels:
[1] = small molecules captured by biotinylated probe aFSTL3 – biochemical, small-molecule microarray, fluorescence 635/667, stem cell growth factor project, primary screen (AID 1064); details: higher = more signal;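 note: measures binding of the biotinylated anti-FSTL3 antibody to printed compounds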
[2] = binders from COS7 lysate, DM2A8 probe, primary screen, torsin A project, cell lysate, small-molecule microarray, fluorescence 635/667 (AID 1065); details: higher = more signal, COS7 lysate expressing mutant human TOR1A
[3] = small molecules captured by biotinylated probe aFGF2 – biochemical, small-molecule microarray, fluorescence 635/667, stem cell growth factor project, primary screen (AID 1067); details: higher = more signal;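 note: measures binding of biotinylated aFGF2 protein to printed compounds on slides; z-score merges feature fluorescence and signal-to-noise across triplicate slides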
[4] = small molecules captured by biotinylated probe aFGF10 – biochemical, small-molecule microarray, fluorescence 635/667, stem cell growth factor project, primary screen (AID 1071); details: higher = more signal;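 note: score merges 667 nm spot intensity and signal to noise from triplicate slides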
[5] = biological target: Neurogenic locus notch homolog protein 2 (Homo sapiens) (UniProt Q04721); assay: small molecules binding Notch2 protein – biochemical, small-molecule microarray, 635 nm fluorescence, stem cell growth factors, primary screen (AID 1073); details: higher = more signal
[6] = biological target: Pro-neuregulin-1, membrane-bound isoform (Homo sapiens) (UniProt Q02297); assay: small molecules binding neuregulin-1 protein – biochemical, small-molecule microarray, fluorescence 635/667, psychiatric disease protein project, primary screen (AID 1075); details: NRG1 binding, 635 nm fluorescence, higher = more signal;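 note: score combines 667 nm spot fluorescence with signal to noise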
Pro-neuregulin-1, membrane-bound isoform (Homo sapiens), sequence (Q02297 whole entry, looked up, the tested form may be a part, canonical isoform): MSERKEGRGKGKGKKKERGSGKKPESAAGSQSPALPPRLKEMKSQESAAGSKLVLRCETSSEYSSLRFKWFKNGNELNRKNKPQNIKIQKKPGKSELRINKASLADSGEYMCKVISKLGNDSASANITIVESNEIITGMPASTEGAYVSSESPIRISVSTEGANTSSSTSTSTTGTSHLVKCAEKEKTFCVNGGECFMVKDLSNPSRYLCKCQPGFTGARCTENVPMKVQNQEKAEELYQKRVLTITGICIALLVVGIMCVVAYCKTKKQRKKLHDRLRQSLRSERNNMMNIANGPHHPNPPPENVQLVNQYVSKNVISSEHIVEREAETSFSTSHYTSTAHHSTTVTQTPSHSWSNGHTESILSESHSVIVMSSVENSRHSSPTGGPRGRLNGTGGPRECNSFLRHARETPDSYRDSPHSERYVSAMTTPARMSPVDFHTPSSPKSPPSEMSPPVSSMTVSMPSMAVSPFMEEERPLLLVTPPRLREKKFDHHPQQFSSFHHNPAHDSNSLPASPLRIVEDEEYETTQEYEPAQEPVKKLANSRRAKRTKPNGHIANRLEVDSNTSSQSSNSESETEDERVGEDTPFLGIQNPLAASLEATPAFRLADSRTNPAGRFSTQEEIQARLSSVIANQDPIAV

[7] = system: Neuregulin-1 EGF-like domain; assay: small molecules binding NRG1 EGF domain – biochemical, small-molecule microarray, 635 nm fluorescence, primary screen (AID 1081); details: higher = more signal;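 note: binding of the protein to compounds printed on small-molecule microarray slides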
[8] = FRG1 expression reporter modulators in myotubes – cell-based, C2C12 myotubes, firefly/Renilla luciferase, luminescence, FRG1 inhibition for FSHD, primary screen (AID 1084); details: FRG1 promoter luciferase, higher = more signal, called active from +8 up or from −8 down
[9] = small molecules captured by biotinylated probe aFST – biochemical, small-molecule microarray, fluorescence 635/667, stem cell growth factor project, primary screen (AID 1086); details: higher = more signal;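 note: score merges 667 nm fluorescence with signal-to-noise of each printed compound spot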
[10] = binders of probe aHhip on microarray, primary screen, stem cell growth factor project, biochemical, small-molecule microarray, fluorescence 635/667 (AID 1087); details: higher = more signal;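 note: score merges spot fluorescence at 667nm with spot signal to noise ratio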
[11] = system: PRMT1 (protein arginine N-methyltransferase 1); assay: small molecules binding arginine methyltransferase PRMT1 – biochemical, small-molecule microarray, 635 nm fluorescence, primary screen (AID 1088); details: higher = more signal;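 note: binding of Prmt1 protein to compounds spotted on small-molecule microarray slides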
[12] = growth effects on S. cerevisiae YJM789 – YJM789 clinical isolate, OD600, 24 h, basal, primary screen (AID 1089); details: higher = more signal, called active from +8 up or from −8 down;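 note: growth of clinical yeast isolate S. cerevisiae YJM 789 seeded 1000 cells per well; test concentration not given here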
[13] = S. pombe growth modifiers, basal conditions – strain 972, OD600, 24 h, no modulator, primary screen (AID 1090);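 note: basal condition with compound alone and no growth modifier present; test concentration not given here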; details: S. pombe 972 growth, higher = more signal, called active from +8 up or from −8 down
[14] = budding yeast growth modifiers under rapamycin – strain BY4716, OD600, 96 h, primary screen (AID 1091); note: test concentration not given here; details: S. cerevisiae BY4716 + rapamycin, higher = more signal, called active from +8 up or from −8 down
[15] = biological target: Torsin-1A-interacting protein 2 (Homo sapiens) (UniProt Q8NFQ8); assay: small molecules binding lysate-expressed LULL1 – cell lysate, human LULL1 lysate, 635/667 nm fluorescence, primary screen (AID 1092); details: small-molecule microarray, hLULL1 lysate binding, 635 nm fluorescence; higher = more signal;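 note: probe is lysate of COS7 cells overexpressing human LULL1; score merges per-feature 667 nm fluorescence with signal-to-noise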
Torsin-1A-interacting protein 2 (Homo sapiens), sequence (Q8NFQ8 whole entry, looked up): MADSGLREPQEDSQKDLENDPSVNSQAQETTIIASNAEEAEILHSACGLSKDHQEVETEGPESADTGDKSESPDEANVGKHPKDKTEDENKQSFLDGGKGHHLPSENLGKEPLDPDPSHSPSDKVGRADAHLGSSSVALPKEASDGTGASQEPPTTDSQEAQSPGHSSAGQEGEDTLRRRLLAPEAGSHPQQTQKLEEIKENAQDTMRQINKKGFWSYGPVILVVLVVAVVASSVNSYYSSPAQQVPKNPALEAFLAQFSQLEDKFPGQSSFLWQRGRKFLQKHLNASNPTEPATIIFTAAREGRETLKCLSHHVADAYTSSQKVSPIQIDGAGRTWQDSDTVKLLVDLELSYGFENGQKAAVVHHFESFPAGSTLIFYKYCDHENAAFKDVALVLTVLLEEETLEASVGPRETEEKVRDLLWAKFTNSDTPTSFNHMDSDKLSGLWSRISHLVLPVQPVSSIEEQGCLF

[16] = optical density change of DRC41 E. coli – strain DRC41, OD650, 24 h, E. coli filamentation project, primary screen (AID 1093);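 note: MC1000 strain lacking acrAB efflux and sulA so SOS filamentation is blocked; test concentration not given here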; details: E. coli DRC41 growth, higher = more signal, called active from +8 up or from −8 down
[17] = probe aLefty2 binding to arrayed compounds – biochemical, biotinylated probe, 635/667 nm fluorescence, primary screen (AID 1094); details: small-molecule microarray, higher = more signal;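 note: score merges spot fluorescence near 667 nm with spot signal-to-noise ratio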
[18] = system: Noggin (protein binding on small-molecule microarray); assay: small molecules binding Noggin protein – biochemical, 635/667 nm fluorescence, primary screen (AID 1095); details: 635 nm fluorescence, higher = more signal;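 note: score merges 667 nm feature fluorescence with signal to noise over triplicate slides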
[19] = biological target: Neurogenic locus notch homolog protein 3 (Homo sapiens) (UniProt Q9UM47); assay: small molecules binding NOTCH3 protein – biochemical, 635/667 nm fluorescence, primary screen (AID 1096); details: small-molecule microarray, 635 nm fluorescence, higher = more signal
Neurogenic locus notch homolog protein 3 (Homo sapiens), sequence (Q9UM47 whole entry, looked up): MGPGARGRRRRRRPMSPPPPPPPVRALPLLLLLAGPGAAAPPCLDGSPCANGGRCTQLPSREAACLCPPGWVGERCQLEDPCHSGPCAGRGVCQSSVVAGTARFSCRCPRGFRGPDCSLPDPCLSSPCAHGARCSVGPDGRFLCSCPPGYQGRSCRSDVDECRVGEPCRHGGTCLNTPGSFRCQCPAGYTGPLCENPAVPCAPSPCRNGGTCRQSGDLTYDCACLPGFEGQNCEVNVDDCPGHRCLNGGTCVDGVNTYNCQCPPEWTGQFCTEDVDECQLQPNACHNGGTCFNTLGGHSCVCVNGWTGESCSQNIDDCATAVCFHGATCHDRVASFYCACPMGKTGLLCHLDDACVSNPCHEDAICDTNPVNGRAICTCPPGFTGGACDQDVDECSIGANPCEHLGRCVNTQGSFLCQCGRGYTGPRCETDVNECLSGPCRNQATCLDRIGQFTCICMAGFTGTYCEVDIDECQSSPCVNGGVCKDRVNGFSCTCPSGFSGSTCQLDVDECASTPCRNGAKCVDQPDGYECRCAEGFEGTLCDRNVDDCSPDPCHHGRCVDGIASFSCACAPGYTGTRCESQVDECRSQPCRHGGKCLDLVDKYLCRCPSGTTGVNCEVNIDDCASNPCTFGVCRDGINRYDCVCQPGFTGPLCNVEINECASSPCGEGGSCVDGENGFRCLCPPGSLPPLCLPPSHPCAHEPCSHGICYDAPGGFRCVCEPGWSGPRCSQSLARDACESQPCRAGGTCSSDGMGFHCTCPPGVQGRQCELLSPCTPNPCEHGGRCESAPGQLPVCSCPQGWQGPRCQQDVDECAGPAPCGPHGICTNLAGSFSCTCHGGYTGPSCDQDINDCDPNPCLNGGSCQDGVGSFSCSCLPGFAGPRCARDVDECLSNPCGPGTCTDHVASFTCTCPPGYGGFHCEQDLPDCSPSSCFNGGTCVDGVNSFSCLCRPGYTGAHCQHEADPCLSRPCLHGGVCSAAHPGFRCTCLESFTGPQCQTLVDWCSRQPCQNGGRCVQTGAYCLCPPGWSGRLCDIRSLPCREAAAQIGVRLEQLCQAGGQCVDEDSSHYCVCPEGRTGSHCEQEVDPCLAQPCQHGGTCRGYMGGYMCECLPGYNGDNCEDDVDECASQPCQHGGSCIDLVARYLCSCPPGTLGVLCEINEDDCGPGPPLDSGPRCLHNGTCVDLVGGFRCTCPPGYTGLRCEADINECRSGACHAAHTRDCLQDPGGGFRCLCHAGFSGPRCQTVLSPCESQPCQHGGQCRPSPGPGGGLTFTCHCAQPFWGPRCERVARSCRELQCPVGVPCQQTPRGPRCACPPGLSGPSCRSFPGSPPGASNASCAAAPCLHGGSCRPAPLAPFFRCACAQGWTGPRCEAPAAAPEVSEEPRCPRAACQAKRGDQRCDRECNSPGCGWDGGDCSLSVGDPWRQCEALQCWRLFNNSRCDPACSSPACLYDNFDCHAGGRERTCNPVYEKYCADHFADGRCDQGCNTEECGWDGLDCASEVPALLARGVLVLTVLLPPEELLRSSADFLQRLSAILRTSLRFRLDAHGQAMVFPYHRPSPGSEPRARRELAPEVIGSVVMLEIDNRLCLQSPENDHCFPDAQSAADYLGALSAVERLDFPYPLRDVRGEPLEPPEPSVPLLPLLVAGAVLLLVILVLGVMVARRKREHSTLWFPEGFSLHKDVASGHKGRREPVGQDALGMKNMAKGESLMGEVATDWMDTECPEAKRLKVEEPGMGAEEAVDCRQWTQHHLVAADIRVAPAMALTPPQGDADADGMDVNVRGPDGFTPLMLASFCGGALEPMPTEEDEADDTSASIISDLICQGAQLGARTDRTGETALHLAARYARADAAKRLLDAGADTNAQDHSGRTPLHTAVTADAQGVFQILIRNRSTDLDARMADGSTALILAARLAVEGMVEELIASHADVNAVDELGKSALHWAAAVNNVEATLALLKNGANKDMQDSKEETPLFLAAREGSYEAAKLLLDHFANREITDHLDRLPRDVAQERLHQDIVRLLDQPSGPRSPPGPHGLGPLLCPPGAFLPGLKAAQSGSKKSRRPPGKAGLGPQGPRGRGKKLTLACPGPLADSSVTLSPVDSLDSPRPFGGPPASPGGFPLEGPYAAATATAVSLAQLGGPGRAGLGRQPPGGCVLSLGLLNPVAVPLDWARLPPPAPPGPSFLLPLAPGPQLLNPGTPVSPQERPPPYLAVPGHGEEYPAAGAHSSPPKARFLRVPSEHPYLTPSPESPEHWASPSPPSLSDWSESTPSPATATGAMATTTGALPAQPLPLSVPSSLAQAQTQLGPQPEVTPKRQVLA

[20] = probe aEGFR binding to arrayed compounds – biochemical, biotinylated probe, 635/667 nm fluorescence, primary screen (AID 1097); details: small-molecule microarray, higher = more signal;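 note: probe is a biotinylated anti-EGFR antibody binding compounds printed on slides; score combines fluorescence near 667 nm and signal to noise of each spot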

SMILES	composite z-score [1]	composite z-score [2]	composite z-score [3]	composite z-score [4]	composite z-score [5]	composite z-score [6]	composite z-score [7]	z-score [8]	composite z-score [9]	composite z-score [10]	composite z-score [11]	z-score [12]	z-score [13]	z-score [14]	composite z-score [15]	z-score [16]	composite z-score [17]	composite z-score [18]	composite z-score [19]	composite z-score [20]
COC(=O)C1(Cc2ccccc2)C=C2C(=C(C(C)C)C(=O)C2C)CN1 (stereo not given)	1.63	1.26	0.0992	-0.66	-0.0793	1.25	0.853	3.19 (inactive)	1.24	0.773	-1.15	0.557 (inactive)	-0.315 (inactive)	0.471 (inactive)	2.41	-1.53 (inactive)	0.469	-1.79	-1.05	0.156
CCOC(=O)C[C@H]1[C@H](OC(=O)c2ccccc2-c2ccccc2)[C@@H](NC(=O)c2ccc3ccccc3n2)c2cc(OCCCO)ccc2N1C(=O)c1ccc2ccccc2n1	-0.348	0.749	-0.074	0.304	0.607	0.189	0.0721	0.075 (inactive)	0.189	-0.0994	0.215	-0.717 (inactive)	-0.653 (inactive)	-0.299 (inactive)	0.84	0.597 (inactive)	-0.269	0.283	0.598	-0.0512
CC[C@H]1C2=C3C(CC[C@H]4C(OCc5ccc(F)cc5C(F)(F)F)OC[C@](C)([C@@H]34)N(C(=O)OC(C)(C)C)C2)C2COC(=O)OCC21 (stereo not given in full)	0.0488	-0.377	0.0246	0.112	1.25	1.47	0.874	1.82 (inactive)	1.73	-0.0047	0.254	0.416 (inactive)	1.13 (inactive)	0.896 (inactive)	3.34	-1.81 (inactive)	0.375	-0.581	1.1	-0.117
C=CCN1C(=O)[C@@]2(O[C@@H](CCO)[C@H]([Si](C)(C)c3ccc(OC)cc3)[C@H]2C)c2cc(N3C(=O)c4ccccc4Oc4ccccc43)ccc21	-0.033	0.0892	-0.0491	0.907	0.166	0.402	0.882	-1.94 (inactive)	-0.204	-0.261	0.0455	1.34 (inactive)	0.237 (inactive)	9.42 (active)	1.65	2.15 (inactive)	-0.0665	0.514	0.612	-0.135
[N-]=[N+]=Nc1ccccc1C[C@@]1(C(=O)O)N=C(c2ccc(OCCCO)cc2)O[C@@H]1c1ccccc1	0.0693	-0.518	0.0248	0.303	1.35	1.75	1.24	0.835 (inactive)	0.827	-0.0765	0.616	-0.0525 (inactive)	-0.85 (inactive)	-1.45 (inactive)	3.43	-0.0393 (inactive)	0.0917	-0.272	0.697	-0.0952
O=C1NC(=O)C2C1C=CC(C(O)c1cc(C(F)(F)F)cc(C(F)(F)F)c1)N2Nc1ccc(Cl)cc1Cl (stereo not given)	0.812	0.623	0.277	0.404	0.351	1.45	0.766	-0.166 (inactive)	0.881	-0.0346	0.33	-1.44 (inactive)	-17 (active)	-0.256 (inactive)	2.24	-2.34 (inactive)	0.0094	-0.93	0.398	0.228
COc1cc(CO)cc(I)c1O[C@H]1C=C(C(=O)NCCO)C[C@@H](NCc2ccccc2F)[C@@H]1O	-0.267	0.644	0.0232	1.17	0.161	0.321	0.989	-1.05 (inactive)	0.0915	-0.0645	1.13	2.24 (inactive)	-3.89 (inactive)	0.519 (inactive)	0.491	1.77 (inactive)	-0.0943	1.05	0.75	-0.151
COc1ccc([Si](C)(C)[C@H]2[C@H](CCn3cc([C@H](O)c4ccccc4)nn3)O[C@@]3(C(=O)N(Cc4ccc(N5CCOC5=O)cc4)c4ccccc43)[C@@H]2C)cc1	0.365	-0.437	-0.204	-0.111	-1.11	0.276	-0.426	-1.58 (inactive)	-0.757	-0.236	-0.562	1.75 (inactive)	1.78 (inactive)	3.45 (inactive)	-0.241	0.28 (inactive)	-0.0713	-1.49	-0.865	-0.227
O=C1O[C@@H](c2ccccc2)[C@@H](c2ccccc2)N2[C@@H](c3ccccc3OCCO)[C@]3(C(=O)Nc4ccccc43)[C@@H](C(=O)NC[C@H](O)c3ccccc3)[C@H]12	0.421	0.98	-0.0937	0.0718	-0.843	0.551	1.2	-2.8 (inactive)	-0.127	-0.226	1.4	2.62 (inactive)	1.68 (inactive)	5.71 (inactive)	2.69	-0.467 (inactive)	-0.139	-0.84	-0.359	-0.207
Cc1ccc(F)cc1S(=O)(=O)N[C@@H]1CCN(Cc2ccc(OC(C)C)cc2)C1	-0.0929	0.571	-0.115	-0.209	-0.863	-0.136	0.288	-1.22 (inactive)	-0.192	-0.257	-0.43	-1.01 (inactive)	-14.4 (active)	-0.839 (inactive)	-0.526	-19.6 (active)	-0.218	0.313	-0.877	-0.273
